Assay results published in PubChem BioAssay AID602145 (NMMLSC, 2011).
Activity calls are given as the source filed them.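 Rule for the calls: active = half-maximal potency of 10 µM or stronger, response changing by 30% or more across doses, valid fit; inactive = the rest.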

Assay: disruption of GST–glutathione bead interaction – biochemical, flow cytometry beads, round 2, counter-screen for Rab7 GTPase inhibitor project, SAR follow-up (AID 602145)
Details: GST-GFP binding to GSH beads; series mostly up to 100 µM

| Compound | outcome |
| --- | --- |
| Cc1cccc(C(=O)NC(=S)Nc2sc3c(c2C(=O)O)CC(C)(C)OC3)c1 | inactive |
| CC1(C)Cc2c(sc(NC(=S)NC(=O)c3ccc(F)cc3)c2C(=O)O)CO1 | inactive |
| O=C(NC(=S)Nc1sc2c(c1C(=O)O)CC1(CCCC1)OC2)c1ccccc1 | inactive |
| O=C(NC(=S)Nc1sc2c(c1C(=O)O)CCOC2)c1ccccc1 | inactive |
| CCC1(C)Cc2c(sc(NC(=S)NC(=O)c3ccccc3)c2C(=O)O)CO1 (configuration not stated) | inactive |
| CC1(C)Cc2c(sc(NC(=S)NC(=O)C3CCCCC3)c2C(=O)O)CO1 | inactive |
| Cc1ccc(C(=O)NC(=S)Nc2sc3c(c2C(=O)O)CC(C)(C)OC3)cc1 | inactive |
| CC1(C)Cc2c(sc(NC(=S)NC(=O)c3cccs3)c2C(=O)O)CO1 | inactive |
| CC1(C)Cc2c(sc(NC(=S)NC(=O)c3ccco3)c2C(=O)O)CO1 | inactive |
| CC(C)(C)C1Cc2c(sc(NC(=S)NC(=O)c3ccccc3)c2C(=O)O)CO1 (configuration not stated) | inactive |
| Cc1ccccc1C(=O)NC(=S)Nc1sc2c(c1C(=O)O)CC(C)(C)OC2 | inactive |
| COc1ccccc1C(=O)NC(=S)Nc1sc2c(c1C(=O)O)CC(C)(C)OC2 | inactive |
